{"source": "PubChem BioAssay (NCI)", "note": "About 83,000 compounds went through this panel and 20% of them were active in at least one assay; those are over-represented in the sample as a whole.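 For each line, cells grew in 96-well plates with the test compound present at a single concentration for 48 hours.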 Active and inactive are the calls of the source. How the source made its calls: active means growth percent below 10; inactive means the rest."}
{"tested_on": "MDA-MB-468 breast", "assay": "NCI-60 one-dose screen, 48 h (100 = growth as untreated, 0 = no growth, -100 = all killed)", "details": "10 µM unless noted"}
{"smiles": "O=C(COc1ccc(/C=C2\\Cc3ccc(Cl)cc3C2=O)cc1)Nc1nc2ccccc2s1", "growth": "109% (inactive)"}
{"smiles": "CC/C(=C(/c1ccc(OCCN(C)C)cc1)c1ccc(OC(=O)CCCCC(=O)c2c(C)[nH]c(/C=C3\\N=C(c4ccc[nH]4)C=C3OC)c2C)cc1)c1ccccc1", "growth": "47.5% (inactive)"}
{"smiles": "Cc1nn(-c2ccc(Cl)cc2)c(=O)n1CCN1CCOCC1", "growth": "90.3% (inactive)"}
{"smiles": "N#Cc1c(-c2cccs2)c(C#N)c(=O)n(Cc2nc3ccccc3[nH]2)c1N", "growth": "88.5% (inactive)"}
{"smiles": "CCCCCCCCn1ccc2cc(NC(=O)CN=[N+]=[N-])ccc21", "growth": "105% (inactive)"}
{"smiles": "COc1ccc(-c2csc(NC(=O)c3cc(OC)c(OC)c(OC)c3)n2)cc1", "growth": "86.8% (inactive)"}
{"smiles": "O=C(O)C1CN(c2cccc(Cl)c2)N(c2cccc(Cl)c2)C1=O", "note": "(stereo not given)", "growth": "78.7% (inactive)"}
{"smiles": "O=C(Nc1cccc(-c2nc3ccccc3[nH]2)c1)c1cccc(NC(=O)c2ccco2)c1", "growth": "70.8% (inactive)"}
{"smiles": "Cc1ccccc1CC(N)C(=O)O", "note": "(stereo not given)", "growth": "117% (inactive)"}
{"smiles": "CC(=O)c1c(C)nc2ccccc2c1/C=C/c1cccc(C)c1", "growth": "28.5% (inactive)"}
{"smiles": "OC(Cc1cccnc1)c1ccccc1", "note": "(stereo not given)", "growth": "111% (inactive)"}
{"smiles": "COc1ccc2nc3cc(Cl)ccc3c(N3CCN(c4nccc(NCc5ccccc5)n4)CC3)c2c1", "growth": "15% (inactive)"}
{"smiles": "COc1ccc2c(c1)C/C(=C\\c1cc(-c3cc(OC)c(OC)c(OC)c3)n[nH]1)C2=O", "growth": "68.8% (inactive)"}
{"smiles": "COc1cc(C2CC(=O)c3ccccc3N2)cc(OC)c1OC", "note": "(stereo not given)", "growth": "90.5% (inactive)"}
{"smiles": "O=C(/C=C/C=C/c1ccccc1)c1ccco1", "growth": "29.3% (inactive)"}
{"smiles": "COc1ccc(NC(=O)/C=C/c2ccc(Cl)c(Cl)c2)cn1", "growth": "69.5% (inactive)"}
{"smiles": "COc1ccc(Nc2[nH]n3c(=O)cc(C)nc3c2C(N)=O)c(OC)c1", "growth": "97.3% (inactive)"}
{"smiles": "COc1ccc(N2CCN(CC(=O)N3CCN(c4nnc(-c5ccc(Cl)cc5)c(-c5ccc(Cl)cc5)n4)CC3)CC2)cc1", "growth": "78.6% (inactive)"}
{"smiles": "CS(=O)(=O)N1CCN(Cc2cc3nc(-c4cccc5[nH]ncc45)nc(N4CCOCC4)c3s2)CC1", "growth": "-19.6% (active)"}
{"smiles": "COc1cc2nc(SCc3cc(OC)c(OC)c(OC)c3)n(Cc3ccccc3)c(=O)c2cc1OC", "growth": "-10.1% (active)"}
{"smiles": "COc1cc(/C=C/c2cc(O)c(C(C)=O)c(O)c2)cc2c1O[C@]1(C)CC[C@@H](O)C(C)(C)[C@H]1C2", "growth": "77.6% (inactive)"}
{"smiles": "O=C(/C=C/c1c[nH]c2ccccc12)c1ccc(O)c(CN2CCN(c3ccc(F)cc3)CC2)c1", "growth": "97.4% (inactive)"}
{"smiles": "Cc1ccc2[nH]c(=S)[nH]c(=O)c2c1", "growth": "102% (inactive)"}
{"smiles": "C#Cc1ccc(-n2c(/C=C/c3cc(OC)c(OC)c(OC)c3)nc3ncccc3c2=O)cc1", "growth": "3.92% (active)"}
{"smiles": "O=C1C(Cl)=C(Nc2ccc(O)cc2)C(=O)N1Cc1ccc(Cl)cc1", "growth": "5.88% (active)"}
{"smiles": "Cc1[nH]nc2ccc(-c3nc4cnc(N5CCN(C)CC5)cn4c3Nc3ccc(F)cc3Br)cc12", "growth": "56.2% (inactive)"}
{"smiles": "CCSCC1CC(O)(c2ccccc2)C(c2ccccc2)C(c2ccc(Cl)cc2)O1", "note": "(stereo not given)", "growth": "35.9% (inactive)"}
{"smiles": "CSc1nc(-c2ccc(F)cc2)c(C#N)c(N2CCOCC2)n1", "growth": "87.3% (inactive)"}
{"smiles": "COc1cc(OC)c2sc(-c3ccc(-n4cncc4-c4ccc(N)cc4)cc3)nc2c1", "growth": "67.3% (inactive)"}
{"smiles": "O=C(CN1CCN(c2cc(=O)[nH]c3ccc(F)cc23)CC1)Nc1ccc(Cl)cc1", "growth": "58.2% (inactive)"}
{"smiles": "O=C(O)CSCc1nc2ccccc2[nH]1", "growth": "118% (inactive)"}
{"smiles": "Cc1ccc(-c2c3c(N)nc(-c4cccnc4)nc3nc3c2c(C)nn3-c2ccccc2)cc1", "growth": "74.6% (inactive)"}
{"smiles": "NC(=O)c1ccc(NC(=O)c2oc3ccccc3c2-c2cnn(-c3ccccc3)c2)cc1", "growth": "24.2% [50 µM] (inactive)"}
{"smiles": "COc1ccc2[nH]cc(-c3cc(N)n4nc(-c5c[nH]c6ccc(OC)cc56)cc4n3)c2c1", "growth": "-47.9% (active)"}
{"smiles": "CCOC(=O)c1sc(/N=C2\\NC(=O)/C(=C/c3ccc(N4CCN(C)CC4)cc3)S2)nc1C", "growth": "111% (inactive)"}
{"smiles": "CCN(c1cc(-c2ccc(CN3CCC(/C=C/S(=O)(=O)c4ccccc4)CC3)cc2)cc(C(=O)NCc2c(C)cc(C)[nH]c2=O)c1C)C1CCOCC1", "growth": "55.9% (inactive)"}
{"smiles": "NS(=O)(=O)c1ccc(CCN=C=S)cc1", "growth": "-6.54% (active)"}
{"smiles": "CC(C)(C)OC(=O)NCc1ccc(CNc2c([N+](=O)[O-])cnc3ccccc23)cc1", "growth": "22.2% (inactive)"}
{"smiles": "Cn1ccnc1C(=O)/C=C/c1ccc(C(=O)Nc2ccccc2F)cc1", "growth": "22.3% (inactive)"}
{"smiles": "COc1cc(-c2nccc3[nH]c(-c4ccc5cc[nH]c5c4)nc23)cc(OC)c1OC", "growth": "-36.7% (active)"}
